The text below walks through data of PubChem BioAssay (NCI).

Each structure is given as a SMILES string. Compounds without any hit were thinned out: in the full panel of roughly 83,000, 20% have a hit.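 Treatment: one concentration, 48 hours, 96-well format. Scoring: percent growth, with anything below 10 considered active.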 Values without a mark were called inactive. Active and inactive are the calls of the source.

Test systems include NCI/ADR-RES ovarian; T-47D breast; BT-549 breast; MDA-MB-435 melanoma; SW-620 colon; MCF7 breast; HCT-116 colon; HCC-2998 colon; KM12 colon.
What all share (assay): NCI-60 one-dose screen, 48 h (100 = growth as untreated, 0 = no growth, -100 = all killed)
What all share (conditions): 10 µM unless noted

As to `CC1(C)N=C(N)N=C(N)N1c1ccc(CCCCc2ccc(Cl)c(S(=O)(=O)F)c2)c(Cl)c1`, the growth with NCI/ADR-RES ovarian is 55.6%; in the assay on T-47D breast, 42.3%; in the assay on BT-549 breast, 24.7%; in the assay with MDA-MB-435 melanoma it was 24.6%; with SW-620 colon, 24.4%; in the assay with MCF7 breast, 19.1%. The results for the growth with HCT-116 colon, with HCC-2998 colon and in the assay with KM12 colon were 19.6%, 23.7% and 15.2%, respectively.

As for `CCCCCCCC[n+]1ccc2ccccc2c1`, the growth was 95.6% with NCI/ADR-RES ovarian; 27.1% in the assay with T-47D breast; 32.3% with BT-549 breast; 46.2% in the assay with MDA-MB-435 melanoma; 75.9% in the assay on SW-620 colon; 41.1% in the assay on MCF7 breast. In addition, the growth in the assay on HCT-116 colon is 46.5%; with HCC-2998 colon, 47.4%; in the assay on KM12 colon it was 46.1%.

Consider `COc1cc(NC(C)CCCNC2CN3CCC2CC3)c2ncccc2c1` (stereo unspecified), for which the growth with NCI/ADR-RES ovarian was 96.9%; in the assay on T-47D breast, 69.9%; in the assay with BT-549 breast it was 86%; with MDA-MB-435 melanoma, 94.3%; in the assay with SW-620 colon it was 72.6%; in the assay with MCF7 breast, 0.157% (active). Further, the figures for the growth in the assay with HCT-116 colon, with HCC-2998 colon and with KM12 colon were 66.4%, 75.4% and 85.5%, respectively.

On to `NC(CCl)CCl`, for which the growth was 105% with NCI/ADR-RES ovarian; -100% (active) with T-47D breast; 107% with BT-549 breast; 89.2% with MDA-MB-435 melanoma; 102% in the assay on SW-620 colon; 96.5% with MCF7 breast. The growth is 107% with HCT-116 colon, 101% in the assay with HCC-2998 colon and 99.5% in the assay on KM12 colon.

Regarding `C[C@]12CC[C@@H]3c4ccc(Oc5nc(N6CC6)nc(N6CC6)n5)cc4CC[C@H]3[C@@H]1CCC2=O`, the growth in the assay with NCI/ADR-RES ovarian is 41.2%; in the assay with T-47D breast, 33.7%; with BT-549 breast, 53.9%; in the assay on MDA-MB-435 melanoma, 48.5%; in the assay on SW-620 colon it was 25.1%; with MCF7 breast, 20.6%. The growth in the assay on HCT-116 colon was 26.7%; in the assay on HCC-2998 colon, 37%; in the assay on KM12 colon, 50%.

`COC1OC(CO)C(O)C(O)[CH]1[Hg][O]C(C)=O` (stereo unspecified): the growth in the assay on NCI/ADR-RES ovarian is 92.4%; in the assay on T-47D breast, 63.8%; in the assay on BT-549 breast, 103%; in the assay on MDA-MB-435 melanoma, 93.7%; in the assay with SW-620 colon, 89%; in the assay on MCF7 breast, 53.2%. For the same compound, the growth was 102% with HCT-116 colon, 106% with HCC-2998 colon and 94.5% in the assay on KM12 colon.

For `CC(=O)Nc1ccc(NC(=O)c2ccc([As](O)O)cc2)cc1`, the growth with NCI/ADR-RES ovarian was 101%; in the assay on T-47D breast it was 48.3%; in the assay on BT-549 breast, 113%; in the assay with MDA-MB-435 melanoma it was 99.8%; in the assay with SW-620 colon it was 87.9%; in the assay on MCF7 breast, 85%. Also, the growth was 101% with HCT-116 colon, 112% in the assay with HCC-2998 colon and 124% in the assay on KM12 colon.

Consider `COc1cc(/C=C/[N+](=O)[O-])c([N+](=O)[O-])cc1OC`, for which the growth is 13.5% in the assay with NCI/ADR-RES ovarian; 16.5% with T-47D breast; 87.3% in the assay with BT-549 breast; 14% with MDA-MB-435 melanoma; -57.3% (active) in the assay on SW-620 colon; 8.83% (active) in the assay with MCF7 breast. Moreover, the growth in the assay with HCT-116 colon is -62.4% (active); in the assay with HCC-2998 colon, 86.3%; in the assay on KM12 colon, 18.5%.

Consider `CN(C)C(=O)Oc1ccccc1`, for which the growth was 98.2% in the assay on NCI/ADR-RES ovarian; 105% in the assay with T-47D breast; 118% in the assay with BT-549 breast; 112% in the assay with MDA-MB-435 melanoma; 93.8% with SW-620 colon; 104% in the assay on MCF7 breast. Moreover, the growth in the assay on HCT-116 colon is 104%; in the assay with HCC-2998 colon it was 102%; in the assay with KM12 colon it was 110%.

On to `Cc1cc(NC(=O)NCc2ccc(N3C(N)=NC(N)=NC3(C)C)cc2)ccc1S(=O)(=O)F`, for which the growth is 112% in the assay on NCI/ADR-RES ovarian; 59.7% with T-47D breast; 42% with BT-549 breast; 32.7% in the assay on MDA-MB-435 melanoma; 23.9% in the assay on SW-620 colon; 23.2% in the assay with MCF7 breast. Also, the figures for the growth in the assay with HCT-116 colon, in the assay on HCC-2998 colon and with KM12 colon were 23.3%, 5.34% (active) and 16.2%, respectively.

Take `NC(=Nc1ccccc1)N[N+](=O)[O-]`: the growth is 101% with NCI/ADR-RES ovarian; 97% in the assay on T-47D breast; 88.5% with BT-549 breast; 118% in the assay on MDA-MB-435 melanoma; 97.8% in the assay with SW-620 colon; 100% in the assay with MCF7 breast. Besides, the growth in the assay on HCT-116 colon was 101%; in the assay with HCC-2998 colon, 98.8%; in the assay with KM12 colon it was 106%.

With `COc1cc([C@@H]2c3cc4c(cc3[C@H](OC(C)=O)[C@H]3COC(=O)[C@H]23)OCO4)cc(OC)c1OC`, the growth is 3.8% (active) in the assay with NCI/ADR-RES ovarian; 57.8% with T-47D breast; 31.5% with BT-549 breast; -8.58% (active) in the assay on MDA-MB-435 melanoma; 27.3% in the assay with SW-620 colon; 14.9% with MCF7 breast. Also, the growth in the assay on HCT-116 colon is 7.01% (active); with HCC-2998 colon, 15%; in the assay on KM12 colon it was 17.8%.

As for `CC[C@H](C)[C@H](NC(=O)N[C@@H](C)c1ccccc1)C(=O)N(C)[C@H](C[C@@H](OC(C)=O)c1nc(C(=O)N[C@@H](Cc2ccccc2)C[C@H](C)C(=O)OC)cs1)C(C)C`, the growth in the assay on NCI/ADR-RES ovarian was 50%; in the assay with T-47D breast, 76.7%; in the assay with BT-549 breast, 10.5%; with MDA-MB-435 melanoma, -41.7% (active); with SW-620 colon, 16.8%; in the assay on MCF7 breast, 17.5%. For the same compound, the growth in the assay with HCT-116 colon was 9.92% (active); in the assay on HCC-2998 colon, 23.7%; with KM12 colon, 2.6% (active).

Consider `COc1cc(/C=N/C2=C(C#N)C(c3ccco3)c3c(c4cc(C)ccc4oc3=O)O2)cc(OC)c1OC` (stereo unspecified), for which the growth is 96.3% in the assay with NCI/ADR-RES ovarian; 88.2% in the assay with T-47D breast; 91.1% with BT-549 breast; 26.1% with MDA-MB-435 melanoma; 81.7% in the assay with SW-620 colon; 70.1% with MCF7 breast. The growth in the assay with HCT-116 colon is 84.9%; in the assay on HCC-2998 colon, 109%; in the assay on KM12 colon, 81.4%.
